Results on 7 sequences are retold here after the supplement of paper PMC6555819.

What all share (test): PBM binding z-score (relative to random genomic background probes); higher = stronger binding; sequences stand for … in GC…GCGATTGACAGCGTAGAATGAAGG
Assay [1] concerns RARb homodimer (NR concentration 270 nM). Put shortly:
(§1)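 For binding z-scores, the reference was random background probes on custom Agilent 4×180K protein-binding microarrays. These arrays were incubated 1 h with ligand-free nuclear receptor dimers in PBS pH 7.4, 2% milk, 0.02% Triton X-100, 1 mM DTT, 0.2 mg/mL BSA and 0.4 mg/ml salmon testes DNA. Fluorescence was scanned after antibody detection of each partner (one per run) and regression-normalized.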

Assay [2] deals with RARg:RXRa (NR concentration 270 nM, RXRa partner concentration 90 nM). Put shortly:
as §1

Assay [3] deals with RARg homodimer (NR concentration 270 nM). Put shortly:
as §1

For assay [4], the system named is RXRa DBDmut IVT, anti-RXR (DBD mutation: RXRa K156A/R161A, NR concentration 90 nM). In short, it runs like this:
as §1

The subject of assay [5] is RXRa homodimer (NR concentration 180 nM). In short, it runs like this: as §1
The test system of assay [6] is THRa:RXRa (NR concentration 90 nM, RXRa partner concentration 90 nM). Put shortly:
as §1

Assay [7] deals with THRa homodimer (NR concentration 90 nM). Put shortly: as §1
The subject of assay [8] is VDR homodimer (NR concentration 270 nM). In short, it runs like this:
as §1

CCAGACAGGTGAGAAGTTAACTCAGCCTCGATTA: the PBM binding z-score was 0.312 in assay [1]; 0.26 in assay [2]; 0.42 in assay [3]; 0.268 in assay [4]; 0.0935 in assay [5]; 0.0119 in assay [6]. The PBM binding z-score is -0.003 in assay [7] and -0.158 in assay [8].
On to TCAGACTGGTGAAGGTAACTCAGGTACGCAGTCG, for which the PBM binding z-score in assay [1] is -0.0938; in assay [2] it was -0.218; in assay [3] it was -0.262; in assay [4], 0.596; in assay [5], 0.463; in assay [6], 0.985. For the same sequence, the PBM binding z-score in assay [7] is 0.0816; in assay [8], -0.271.
As for CAAACTAGGTCAAGGGTCAAAGTCGAGCCAACCA, the PBM binding z-score in assay [1] is 4.7; in assay [2] it was 7.41; in assay [3], 6.13; in assay [4], 2.47; in assay [5] it was 8.6; in assay [6], 4.36. Also, the PBM binding z-score in assay [7] was 1.45; in assay [8] it was 3.15.
On to ATACCAAGGTGATCGTGAGGTCGTTGCTACTAAC, for which the PBM binding z-score in assay [1] was 1.88; in assay [2], 2.03; in assay [3], 0.891; in assay [4], 0.967; in assay [5] it was 1.56; in assay [6] it was 3.25. Also, the PBM binding z-score in assay [7] was 2.43; in assay [8], 3.33.
With GCGACTGGGGCATCAGCAGGTTACCATGACTTAA, the PBM binding z-score in assay [1] was 0.92; in assay [2] it was 0.761; in assay [3], 0.815; in assay [4], -0.0631; in assay [5] it was 0.124; in assay [6], 0.654. For the same sequence, the PBM binding z-score in assay [7] is 0.00537; in assay [8] it was -0.549.
As to CAAACTAGGTCAAGAGGTCATAGTCCGCTTCCCG, the PBM binding z-score in assay [1] came out at 5.49; in assay [2] it was 7.6; in assay [3], 7.08; in assay [4], 2.78; in assay [5] it was 7.48; in assay [6], 4.35. The values for the PBM binding z-score in assay [7] and in assay [8] were 2.59 and 3.82, respectively.
For CAAACTAGGTCAAGAGGTCACAGTCCGCTTCCCG, the PBM binding z-score in assay [1] turned out to be 5.76; in assay [2], 7.87; in assay [3] it was 7.83; in assay [4], 2.79; in assay [5], 7.55; in assay [6], 4.57. The PBM binding z-score in assay [7] came to 3.21; in assay [8], 3.7.
